Outcome data for one molecule are collected here from PubChem BioAssay AID1053119 (Broad Institute, 2014).

The nature of this experiment: A549 cell cytotoxicity, dose response, cytotoxicity control, cherry-picks, 26 µM top dose (AID 1053119). As to conditions: A549 viability, CellTiter-Glo ATP luminescence, 72 h; series mostly up to 26 µM. Background: In ATP-based viability assays light output follows the ATP content of the culture.

Results with a measured potency or affinity are listed apart. Results filed as inconclusive are left out. Active and inactive are the calls of the source.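 The calls were made as follows: active = signal loss from cell killing with fitted potency at or below twice the top valid dose; inconclusive = flat drop of 30 to 70%, or unreliable curve fit; inactive = opposite direction, flat within 30%, or weaker potency.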

For `C=C1C(=O)O[C@@H]2C[C@@H](C)[C@@H]3C=CC(=O)[C@@]3(C)[C@@H](O)[C@H]12`, the molecule was classed as inactive.
